Screens deposited in PubChem by National Center for Advancing Translational Sciences (NCATS).
Compounds with a hit are over-represented: about 3.2% of the library has one in this group of screens.
A549 viability: counter-screen for Nrf2 inhibitors: cytotoxicity in A549 cells. A549 ARE-Fluc cells, CellTiter-Fluor viability, 18-24 h. Potency, µM (doses to about 46 µM), most hits filed as inhibitors. 390,000 tested, 0.16% active. AID 504648
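A549 ARE-Fluc cells in 5% FBS OPTI-MEM, 5000 cells/well, rested 2 h then exposed to compounds in concentration-response for 18-24 h at 37 °C. Viability by CellTiter-Fluor fluorescence (Ex 405/Em 525) after 30 min; luciferase luminescence (BugLite, 15 min, RT) read afterwards.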
IL-2 act: activates IL-2 in a cell-based reporter assay; IL-2 activation reporter assay, cell-based qHTS; stimulated with anti-CD3/CD4/CD28 beads; in transgenic mouse T cells; activation, % (series mostly up to about 46 µM); 360,000 tested, 0.065% active; AID 652025; in the data active = activation above about 50%; inconclusive = mostly about 30% to 49%
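Readout is EGFP and DsRed signal by fluorescent plate cytometry after 18 h at 37 degrees C. Transgenic mouse T cells (750/well) received compound for 60 min before bead stimulation (anti-CD3, anti-CD4, anti-CD28); memory T cells served as non-tolerant control.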
p53 reactivator: re-activators of mutant p53. H1299 p53-A138V BP100-luciferase reporter, luminescence, 24 h. Potency, µM (top dose mostly 92.2 µM), most hits filed as activators. 320,000 tested, 0.063% active; note: nearly all actives have a fitted effect of over 45% in size
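p53-null H1299 cells stably carrying temperature-sensitive p53-A138V and a BP100-luciferase reporter were pinned with compounds (4-point, 1:5 series) and held 24 hrs at 37 deg C. Luminescence was read 10 min after detection reagent.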
Nrf2 activator: activators of Nrf2 (ARE) signaling | AREc32 ARE-luciferase reporter (MCF7-derived line), luminescence, 24 h | Potency, µM (titrated, usually from 46.1 µM), usual class: activators | 410,000 tested, 0.31% active; note: nearly all actives have a fitted effect of over 65% in size
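Nrf2 activation is followed as ARE-luciferase induction in the AREc32 line after one day of compound treatment; luminescence is read with Steady-Glo.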
Nrf2 inh: blocks Nrf2 signaling; A549 ARE-Fluc reporter, luciferase luminescence, 18-24 h; Potency, µM (doses to about 46 µM), usual class: inhibitors; 360,000 tested, 2.1% active; AID 504444; note: nearly all actives have a fitted effect of over 60% in size
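Nrf2 function is reported as luminescence of an ARE-controlled luciferase in A549 cells. Compounds were tested at several concentrations, and a CellTiter-Fluor read on the same wells flagged cytotoxicity.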
BRCA1 expr up: BRCA1 expression activation; MCF7-BRCA1-FFLuc reporter, luminescence, 48 h; response scale: scaled: vehicle 0%, 10 µM genistein 100%; Potency, µM (highest dose often 46.1 µM), actives largely listed as activators; 380,000 tested, 1.1% active; AID 624202; note: nearly all actives have a fitted effect of over 80% in size
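Cells: MCF7-BRCA1-FFLuc, 2000/well. Exposure: 48 h, 37 °C, 5% CO2. Read: luminescence, 15 min post-substrate. Controls: genistein 10 microM (maximal activation), DMSO (neutral).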
Of the large screens only hits and unclear results are named; the others gave an inactive call. Unless noted, calls come from the whole dose curve; as a rule, active = well fitted curve in the direction sought with a large enough effect; inconclusive = small, poorly fitted or top-dose-only effect, or another doubt; inactive = no such curve, though single readings can be large; an effect the other way counts as inactive or inconclusive.

Cc1ccc(C)c(CN2C(=O)c3ccccc3S(=O)c3ccc(C(=O)NCc4ccco4)cc32)c1 (configuration not stated)	Nrf2 inh inconclusive (no result: IL-2 act, p53 reactivator)
CC1Oc2ccccc2C=C1/C=N/NC(=O)c1ccccc1 (configuration not stated)	p53 reactivator inconclusive, Nrf2 inh inconclusive, BRCA1 expr up 3.2µM
CCOc1ccc(N(CC(=O)Nc2cc(C)cc(C)c2)S(C)(=O)=O)cc1	p53 reactivator inconclusive, Nrf2 inh inconclusive, BRCA1 expr up 13µM
Cc1ccc(SCc2nc(-c3ccccc3)no2)cc1	p53 reactivator inconclusive (no result: Nrf2 inh)
O=C(N/N=C/c1cc([N+](=O)[O-])ccc1O)c1cccc2cc[nH]c12	A549 viability inconclusive, Nrf2 inh 23µM
COc1cccc(/C=C/c2ccccn2)c1O	p53 reactivator inconclusive, Nrf2 activator 8.9µM
Cc1cc(C)cc(NS(=O)(=O)c2ccc3[nH]cc(C(=O)NC4CCCCC4)c(=O)c3c2)c1	Nrf2 inh 23µM (no result: IL-2 act, p53 reactivator, BRCA1 expr up)
COc1ccc(OCC(=O)Nc2ccc(Cl)c(-c3nc4ncccc4o3)c2)cc1	none (no result: IL-2 act, p53 reactivator)
CCN1/C(=C/c2ccc3cc(C)ccc3[n+]2CC)Sc2cc(C)ccc21	A549 viability inconclusive, Nrf2 inh 4.6µM
Clc1ccccc1COc1ccc(/C=N/n2cnnc2)cc1	Nrf2 inh inconclusive
CCCCCCCCCCCCCCCC(=O)OCC1OC(n2ccc(N)nc2=O)C(O)C1O (configuration not stated)	Nrf2 inh inconclusive (no result: p53 reactivator)
CC(=O)c1sc2c(c1OC(=O)c1ccc(Cl)cc1)c(=O)n(-c1ccccc1)c(=S)n2-c1ccccc1	none (no result: p53 reactivator)
O=C1C2C(c3ccccc3)CC=CC2C(c2ccc3ccccc3c2)N1Cc1ccccc1 (configuration not stated)	Nrf2 inh inconclusive (no result: IL-2 act, p53 reactivator, Nrf2 activator, BRCA1 expr up)
Cc1ccc(-n2nnnc2SCC(=O)N2CCc3ccccc3C2)c(C)c1	Nrf2 inh 16µM
COc1cc(/C=C2\C(=O)N(c3cccc(C(=O)O)c3)N=C2C)ccc1OCc1ccccc1	BRCA1 expr up 7.1µM (no result: A549 viability, p53 reactivator, Nrf2 inh)
CCOC(=O)c1c(C)n(-c2ccccc2)c2ccc(OC(=O)c3ccccc3)cc12	none (no result: IL-2 act, p53 reactivator, BRCA1 expr up)
COc1ccccc1N1CCN(C(=O)CSc2nc(-c3ccc(C(C)C)cc3)no2)CC1	none (no result: IL-2 act, p53 reactivator, BRCA1 expr up)
COc1ccccc1OCC(=O)c1[nH]c(C)c(C(C)=O)c1C	Nrf2 inh 5.2µM
O=C1CN(C(=O)c2ccc(S(=O)(=O)N3CCCC3)cc2)C(c2ccccc2)c2cc(Br)ccc2N1 (configuration not stated)	none (no result: IL-2 act, p53 reactivator, BRCA1 expr up)
CC(=O)N1CCc2c(sc(NC(=O)C3COc4ccccc4O3)c2C(N)=O)C1 (configuration not stated)	none
CC(C)Oc1ccc(CNC(=O)Cn2ncn3nc(-c4cccs4)cc3c2=O)cc1	none (no result: IL-2 act, p53 reactivator, BRCA1 expr up)
CN(C)/C=C/C(=O)c1cnc(-c2cccc(Cl)c2)s1	BRCA1 expr up inconclusive
CCOc1ccc(NC(=O)C2CCCN(c3c(CC)c(C)nc4ncnn34)C2)cc1 (configuration not stated)	Nrf2 inh 10µM
CC(C)Oc1ccc(C(=O)OC(C)C(=O)NC2CCCCC2C)cc1 (configuration not stated)	none
Cc1ccc2c(C)c(C(=O)N(C)C(C)c3ccon3)oc2c1C (configuration not stated)	Nrf2 inh inconclusive, BRCA1 expr up 10µM
CC(C(=O)N1CCCC1)N1CCN(S(=O)(=O)c2ccc(OC(F)(F)F)cc2)CC1 (configuration not stated)	none
O=C(CSc1nc2c([nH]c3ccccc32)c(=O)n1-c1cccc(C(F)(F)F)c1)N1CCCC1	none (no result: IL-2 act, p53 reactivator, Nrf2 inh)
O=C(CN1CCN(S(=O)(=O)c2ccccc2F)CC1)Nc1ccccc1C(=O)c1ccccc1	Nrf2 inh 15µM
COc1ccc(-c2n(CC(=O)OC3CC(C)CCC3C(C)C)c3ccccc3[n+]2C)cc1 (configuration not stated)	A549 viability inconclusive, Nrf2 inh 21µM
CC(=O)c1cccc(NS(=O)(=O)c2cc3c(cc2C)N(C(C)=O)CCO3)c1	A549 viability inconclusive, Nrf2 inh 18µM
Cc1ccc(-n2ncc(C(=O)NCc3ccc4c(c3)OCO4)c2C2CCN(C(=O)OC(C)(C)C)CC2)cc1C	Nrf2 inh 18µM (no result: IL-2 act, p53 reactivator, BRCA1 expr up)
Cc1ccc(C(=O)Nc2ccc(C(=O)O)cc2)cc1S(=O)(=O)NCc1ccccc1	IL-2 act 535
COc1ccc(N2CCN(S(=O)(=O)c3ccc4c(c3)CC(C)N4C(=O)C3CC3)CC2)cc1 (configuration not stated)	none
